The text below walks through data of the supplement of paper PMC6331611.

± gives the standard deviation of the averaged measurements. Whole data set: some 1,600 compounds, median “normalized growth (OD600, IQM-normalized) in LPM” near 1, cut for the lowest 2% near 0.014. The list comes from a sample in which the lowest values are over-represented; it also holds similar structures and randomly drawn compounds.

The subject of this test is Salmonella enterica serovar Typhimurium SL1344. Description: normalized growth (OD600, IQM-normalized) in LPM (fraction of plate interquartile mean); higher = more bacterial growth (less inhibition). Particulars: LPM pH 5.8; 10 µM; 16 h.
For the compound `Cc1c(Nc2ncccc2C(=O)O)cccc1C(F)(F)F`, the normalized growth was determined as 1.04 ± 0.041.

For the compound `COc1ccc(CN(CCN(C)C)c2ncccn2)cc1`, the normalized growth worked out at 1.11 ± 0.038.

In turn, `N=C(N)NCC1COC2(CCCCC2)O1` (stereo not drawn) had a normalized growth of 0.863 ± 0.015.

`CNC(=C[N+](=O)[O-])NCCSCc1csc(CN(C)C)n1` gave a normalized growth of 1.15 ± 0.28.

`CCCCC(=O)N(Cc1ccc(-c2ccccc2-c2nnn[nH]2)cc1)[C@H](C(=O)O)C(C)C`: the normalized growth was found to be 0.845 ± 0.034.

Compound `CC1CCc2cc(F)cc3c(=O)c(C(=O)O)cn1c23` (stereo not drawn) registered a normalized growth of 0.0174 ± 0.0072.

As to `OC[C@H]1O[C@@H](O[C@H]2[C@H](O)[C@@H](O)C(O)O[C@@H]2CO)[C@H](O)[C@@H](O)[C@H]1O` (stereo partly drawn), the normalized growth came out at 1.14 ± 0.057.

As to `CC=CC1=C(C(=O)O)N2C(=O)[C@@H](NC(=O)[C@H](N)c3ccc(O)cc3)[C@H]2SC1`, the normalized growth worked out at 1.04 ± 0.032.

Regarding `C=NC(C(=O)NC1C(=O)N2C1SC(C)(C)C2C(=O)O)c1ccccc1` (stereo not drawn), the normalized growth was found to be 0.913 ± 0.058.

In turn, `CN(Cc1cnc2nc(N)nc(N)c2n1)c1ccc(C(=O)NC(CCC(=O)O)C(=O)O)cc1` (racemic) came in with a normalized growth of 0.665 ± 0.054.

On to `O=C(OC[C@H]1O[C@@H](OC(=O)c2cc(O)c(O)c(OC(=O)c3cc(O)c(O)c(O)c3)c2)[C@H](OC(=O)c2cc(O)c(O)c(OC(=O)c3cc(O)c(O)c(O)c3)c2)[C@@H](OC(=O)c2cc(O)c(O)c(OC(=O)c3cc(O)c(O)c(O)c3)c2)[C@@H]1OC(=O)c1cc(O)c(O)c(OC(=O)c2cc(O)c(O)c(O)c2)c1)c1cc(O)c(O)c(OC(=O)c2cc(O)c(O)c(O)c2)c1`, for which the normalized growth is 1.08 ± 0.013.

`O=C(OOC(=O)c1ccccc1)c1ccccc1` came in with a normalized growth of 1.08 ± 0.046.

Compound `CC(=O)[C@H]1CC[C@H]2[C@@H]3CC=C4C[C@@H](OC(=O)CCC(=O)O)CC[C@]4(C)[C@H]3CC[C@]12C` registered a normalized growth of 1.02 ± 0.027.

`COc1cc(/C=C/C(=O)N2CCCCCCC2)cc(OC)c1OC` returned a normalized growth of 0.961 ± 0.025.

`CC(C)OC(=O)CCC/C=C\C[C@@H]1[C@@H](/C=C/[C@@H](O)COc2cccc(C(F)(F)F)c2)[C@H](O)C[C@@H]1O` had a normalized growth of 1.032 ± 0.0058.

The compound `Oc1ccc(Cl)c2cccnc12` gave a normalized growth of 0.847 ± 0.037.

On to `COc1c(C)c2c(c(O)c1C/C=C(\C)CCC(=O)OCCN1CCOCC1)C(=O)OC2`, for which the normalized growth stood at 1.01 ± 0.035.

`CCCCCCCCCCCCCCCCCCCCCCO` showed a normalized growth of 1.11 ± 0.1.

In the case of `COc1cccc(OC)c1C(=O)N[C@@H]1C(=O)N2[C@@H]1SC(C)(C)[C@@H]2C(=O)O`, the normalized growth is 1.12 ± 0.019.

The compound `CC(=O)NCCCS(=O)(=O)O` returned a normalized growth of 0.949 ± 0.11.

Consider `CCC(=O)c1c(O)cc(O)cc1O`, for which the normalized growth was 1.09 ± 0.016.

Compound `S=C1SCN(Cc2ccccc2)CN1Cc1ccccc1` came in with a normalized growth of 1.11 ± 0.061.

`CCOC(=O)CCC(=O)O[C@H]1[C@H](O[C@@H]2[C@@H](C)[C@H](O[C@H]3C[C@@](C)(OC)[C@@H](O)[C@H](C)O3)[C@@H](C)C(=O)O[C@H](CC)[C@@](C)(O)[C@H](O)[C@@H](C)C(=O)[C@H](C)C[C@@]2(C)O)O[C@H](C)C[C@@H]1N(C)C` yielded a normalized growth of 1.14 ± 0.045.

`O=C(COc1ccc(Cl)cc1)N1CCN(Cc2ccc3c(c2)OCO3)CC1`: the normalized growth was 0.928 ± 0.019.

The compound `CCCc1nc(C)c2c(O)nc(-c3cc(S(=O)(=O)N4CCN(CC)CC4)ccc3OCC)nn12` returned a normalized growth of 1.02 ± 0.053.

On to `C=C(NC(=O)C(=C)NC(=O)c1csc(C2=N[C@@H]3c4csc(n4)[C@H]4NC(=O)c5csc(n5)[C@H]([C@](C)(O)[C@@H](C)O)NC(=O)[C@H]5CSC(=N5)/C(=C/C)NC(=O)[C@H]([C@@H](C)O)NC(=O)c5csc(n5)[C@]3(CC2)NC(=O)[C@H](C)NC(=O)C(=C)NC(=O)[C@H](C)NC(=O)[C@H]([C@@H](C)CC)N[C@@H]2C=Cc3c([C@H](C)O)cc(nc3[C@H]2O)C(=O)O[C@@H]4C)n1)C(N)=O`, for which the normalized growth worked out at 1 ± 0.09.

Compound `C[C@@H]1CN(c2c(F)c(N)c3c(=O)c(C(=O)O)cn(C4CC4)c3c2F)C[C@H](C)N1` displayed a normalized growth of 0.0193 ± 0.0046.

In the case of `CN(C)[C@@H]1C(O)=C(C(N)=O)C(=O)[C@@]2(O)C(O)=C3C(=O)c4c(O)cccc4[C@@](C)(O)[C@H]3C[C@@H]12`, the normalized growth worked out at 0.0127 ± 0.00026.

As to `C[C@H]1O[C@H](O[C@H]2[C@H](O)[C@@H](O)[C@@H](O[C@H]3[C@H](O)[C@@H](O)C(O)O[C@@H]3CO)O[C@@H]2CO)[C@H](O)[C@@H](O)[C@@H]1N[C@H]1C=C(CO)[C@@H](O)[C@H](O)[C@H]1O` (stereo partly drawn), the normalized growth is 1.07 ± 0.011.

As for `CCOC(=O)O[C@]1(C(=O)COC(=O)CC)CC[C@H]2[C@@H]3CCC4=CC(=O)C=C[C@]4(C)[C@H]3[C@@H](O)C[C@@]21C`, the normalized growth is 1 ± 0.03.

In turn, `CCC1=C(C)CN(C(=O)NCCc2ccc(S(=O)(=O)NC(=O)N[C@H]3CC[C@H](C)CC3)cc2)C1=O` came in with a normalized growth of 0.926 ± 0.053.

For the compound `O=C(O)c1cn(-c2ccc(F)cc2)c2cc(N3CCNCC3)c(F)cc2c1=O`, the normalized growth was found to be 0.0341 ± 0.0073.

`O=S(=O)(O)CCSSCCS(=O)(=O)O`: the normalized growth was determined as 1.02 ± 0.069.

For the compound `CC(C)[C@H](NC(=O)[C@H](CC(=O)O)NC(=O)[C@H](CCCCN)NC(=O)[C@@H](N)CCCN=C(N)N)C(=O)N[C@@H](Cc1ccc(O)cc1)C(=O)O`, the normalized growth worked out at 0.991 ± 0.011.

`Cc1c(OCC(F)(F)F)ccnc1C[S@@+]([O-])c1nc2ccccc2[nH]1` came in with a normalized growth of 0.967 ± 0.085.

Regarding `CSCC[C@H](NC(=O)[C@H](Cc1c[nH]c2ccccc12)NC(=O)CCNC(=O)OC(C)(C)C)C(=O)N[C@@H](CC(=O)O)C(=O)N[C@@H](Cc1ccccc1)C(N)=O`, the normalized growth turned out to be 1.09 ± 0.026.

In turn, `O=c1[nH]c(=O)n([C@H]2C[C@H](O)[C@@H](CO)O2)cc1I` registered a normalized growth of 1.05 ± 0.026.

As for `CN(C)c1ccc(O)c2c1C[C@H]1C[C@H]3[C@H](N(C)C)C(O)=C(C(N)=O)C(=O)[C@@]3(O)C(O)=C1C2=O`, the normalized growth is 0.0111 ± 0.00049.
